# FLuc modulator – firefly luciferase modulation, counter-screen for miR-21 project; 6.9% of 360,000 active; P08659; Potency, µM (highest dose often 57.5 µM), for inactives: at the highest dose activity change, negative = inhibition, usual class: inhibitors; AID 588342; purified FLuc, Km substrates, luminescence inhibition;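 also: plate controls were vehicle for no effect and reference inhibitor for full effect; nearly all actives have a fitted effect of over 55% in size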
# Target sequence (P08659 whole entry, looked up): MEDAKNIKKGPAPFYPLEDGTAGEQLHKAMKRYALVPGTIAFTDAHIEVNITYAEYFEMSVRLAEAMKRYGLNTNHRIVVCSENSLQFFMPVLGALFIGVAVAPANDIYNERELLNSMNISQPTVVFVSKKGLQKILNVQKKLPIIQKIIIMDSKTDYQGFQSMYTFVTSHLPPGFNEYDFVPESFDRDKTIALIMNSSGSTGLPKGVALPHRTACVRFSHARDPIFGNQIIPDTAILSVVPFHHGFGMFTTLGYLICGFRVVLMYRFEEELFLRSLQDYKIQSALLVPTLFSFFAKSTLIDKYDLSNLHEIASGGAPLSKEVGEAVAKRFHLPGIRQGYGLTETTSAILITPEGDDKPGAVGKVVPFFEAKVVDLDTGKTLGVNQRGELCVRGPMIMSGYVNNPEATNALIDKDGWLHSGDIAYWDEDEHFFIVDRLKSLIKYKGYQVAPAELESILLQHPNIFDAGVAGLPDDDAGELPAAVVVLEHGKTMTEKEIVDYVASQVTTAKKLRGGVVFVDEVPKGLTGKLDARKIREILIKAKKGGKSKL
#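 Purified P. pyralis luciferase, 10 nM final, with Km-level 10 uM D-luciferin and 10 uM ATP in 50 mM Tris acetate pH 7.5, 10 mM Mg acetate, 0.01% Tween-20, 0.05% BSA; 6-point qHTS titration about 60 µM downward; luminescence read.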
# ELG1 genotoxic – genotoxicity induction in ELG1-luciferase HEK293T cells; AID 504466; HEK293T ELG1-luciferase reporter, luminescence, 16 h; 1.3% of 330,000 active; Potency, µM (series often up to 46 µM), for inactives: at the highest dose activity change, positive = activation, hits mostly activators; also: % of control where 0% means no effect; nearly all actives have a fitted effect of over 60% in size
#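 After overnight (16 hr) compound treatment at 37 °C, ELG1-luciferase HEK293T cells were lysed with ONE-Glo; luminescence quantified 30 min later at room temperature.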
# SMN2 splice enh – increases expression of the SMN2 splice variant | HEK293 SMN2-luciferase splicing reporter, luminescence, 30-36 h | Potency, µM (highest dose often 46.1 µM), without a hit: at the highest dose activity change, positive = activation, actives largely listed as activators | 2.8% of 210,000 active | AID 1458; also: % of control where 0% means no effect; nearly all actives have a fitted effect of over 55% in size
#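 qHTS luciferase splicing reporter: luminescence rises when SMN2 exon 7 is included in transfected HEK293 cells. Compound exposure lasted 30-36 h at 37C, with 4.5 mM final sodium butyrate as control, followed by a ONE-Glo read.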
# Rab9 promoter act – Rab9 promoter activation; Huh7 Rab9 promoter-luciferase reporter, luminescence, 24 h; Potency, µM (titrated, usually from 9.22 µM), inactives show at the top dose activation, negative = inhibition, most hits filed as activators; 2.8% of 320,000 active; also: % of control where 0% means no effect; nearly all actives have a fitted effect of over 60% in size
#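 Huh7 cells stably carrying a Rab9 promoter-luciferase reporter, 1500 cells per well in OP-MEM I with 10% FBS, treated with compound 24 hours at 37C. Luciferase activity read by luminescence after 10 minutes with Amplite reagent.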
# NPC1 prom act – activates the NPC1 promoter. Potency, µM (top dose mostly 9.22 µM), for inactives: top-dose activation, most hits filed as activators. Huh7 NPC1 promoter luciferase reporter, 24 h. 2.4% of 320,000 active; also: % of control where 0% means no effect; nearly all actives have a fitted effect of over 60% in size
#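 NPC1 promoter–luciferase Huh7 cells; 24 h compound; luminescence.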
# p53 reactivator – re-activators of mutant p53; AID 504706; H1299 p53-A138V BP100-luciferase reporter, luminescence, 24 h; 0.063% of 320,000 active; Potency, µM (top dose mostly 92.2 µM), inactives show at the top dose activity change, positive = activation, usual class: activators; also: % of control where 0% means no effect; nearly all actives have a fitted effect of over 45% in size
#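 p53-null H1299 cells stably carrying temperature-sensitive p53-A138V and a BP100-luciferase reporter were pinned with compounds (4-point, 1:5 series) and held 24 hrs at 37 deg C. Luminescence was read 10 min after detection reagent.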
# * hit, by the source's call; ? = inconclusive; nt = no result shown; ! = a repeat was not active; [ ] = another dose, or the depositor's remark. Only some compounds are listed: those with a hit (about 7.3% of all), similar ones and a draw of the others. Calls follow the shape of the dose curve; as a rule, active = well fitted curve in the direction sought with a large enough effect; inconclusive = small, poorly fitted or top-dose-only effect, or another doubt; inactive = no such curve, though single readings can be large; an effect the other way counts as inactive or inconclusive. Potency is read from the fitted curve at half-maximal effect.
SMILES,FLuc modulator,ELG1 genotoxic,SMN2 splice enh,Rab9 promoter act,NPC1 prom act,p53 reactivator
NC(Cc1ccccc1)c1nc2ccccc2[nH]1 (centres undefined),?,10%,nt,13%,18%,12%
CN(C)C(=O)Oc1ccc(-c2cn3cc(C(F)(F)F)ccc3n2)cc1,3µM*,10%,?,-16%,?,?
CCn1c(C(=O)N2CCC(C(=O)N3CCC4(CC3)OCCO4)CC2)cc2sccc21,6%,2%,-12%,-11%,2%,-4%
CC1CC2CC(=O)C3CCCN4CCCC2[C@]34C1 (some centres undefined),nt,nt,-1%,nt,nt,nt
Cc1ccc(-c2cc(-c3ccccc3)cc(-c3ccccc3)[n+]2-c2ccccc2C(=O)O)cc1,10%,-2%,nt,-4%,1%,5%
C=CCN1CCC23c4c5ccc(O)c4OC2/C(=N/N=C2\CCC4(O)C6Cc7ccc(O)c8c7C4(CCN6CC=C)C2O8)CCC3(O)C1C5 (centres undefined),nt,nt,-61%,nt,nt,nt
Nc1ccc2cc(Br)ccc2c1,-19%,10%,-27%,5%,5%,-1%
Clc1ccc(Cl)c(Cl)c1,nt,nt,-5%,nt,nt,nt
COc1ccc(-n2nc(C(=O)NCC(=O)N3CCC4(CC3)OCCO4)c3ccccc3c2=O)cc1,1.1µM*,?,nt,?,?,?
CCCCCCOc1ccc(CN2CCN(CC)CC2)cc1,9.5µM*,3.7µM*,-29%,2.8µM*,4µM*,?
CCOc1ccc2nc(N=Nc3c(O)[nH]c(=S)[nH]c3=O)sc2c1,19µM*,-6%,3%,-1%,-4%,11%
COc1ccc(C(=O)Nc2ccc(Cl)cc2C(=O)c2ccccc2)c(OC)c1,-12%,nt,-49%,nt,nt,nt
O=C1C2C3CCC(C3)C2C(=O)N1c1ccc(OS(=O)(=O)c2ccccc2)cc1 (centres undefined),12µM*,?,-27%,1.1µM*,3.5µM*,?
Cc1cccc(NC(=O)CSc2ccc(-c3ccco3)nn2)c1,27µM*,-1%,-37%,14%,1%,28%
CC1=NN(c2ccc(S(=O)(=O)O)cc2C)C(=[OH+])[C@H]1N=Nc1cc(S(=O)(=O)O)ccc1C(=O)O.O.[Cr],nt,nt,-10%[9.22 µM],nt,nt,nt
O=C(Nc1ccccc1)N1CC[C@@]2(CCCNC2)C1,nt,nt,1%,nt,nt,nt
COc1ccc(-n2nc(C(=O)NCC(=O)N3CCC4(CC3)OCCO4)c3ccccc3c2=O)cc1Cl,1.2µM*,12%,nt,?,?,?
CC1=C/C(=N\NC(=S)NCCc2ccccc2)CC(C)(C)C1,21µM*,13%,?,29%,25%,?
O=S(=O)(O)/C(=C\c1ccccc1)c1ccccc1 (tested in a mixture with another compound),nt,nt,-7%[9.22 µM],nt,nt,nt
Cc1cc[c]([Sb]2[O]C([C@H](O)[C@H](O)C(=O)O)[C@@H](CO)[O]2)cc1 (some centres undefined),nt,nt,3%[9.22 µM],nt,nt,nt
N#CCCCC[N+]12CN3CN(CN(C3)C1)C2,nt,nt,-10%[9.22 µM],nt,nt,nt
C=CC(=O)OCC(CC)CCCC (centres undefined),nt,nt,5%,nt,nt,nt
Fc1cccc(F)c1-c1nc(-c2ccc(Cl)cc2)no1,5.4µM*,?,nt,2.8µM*,4µM*,14%
O=C1/C(=C\c2ccccc2)C[C@@]2(O)[C@H]3Cc4ccc(O)c5c4[C@@]2(CCN3CC2CC2)[C@H]1O5,nt,nt,-63%,nt,nt,nt
O=C1/C(=C\c2ccc([N+](=O)[O-])cc2)N2CCC1CC2,2%,0%,-17%,2%,-3%,?
SMILES,FLuc modulator,ELG1 genotoxic,SMN2 splice enh,Rab9 promoter act,NPC1 prom act,p53 reactivator
CC1(C)[C@@H](O)C[C@H]2[C@](C)(O)[C@@H]3CC[C@H]4[C@@H](O)[C@@]3(C[C@@H](O)[C@@]21O)C[C@@]4(C)O,nt,nt,-8%,nt,nt,nt
CCC1CN2CCc3cc(OC)c(OC)cc3C2CC1CC1NCCc2cc(OC)c(OC)cc21 (centres undefined),nt,nt,-86%,nt,nt,nt
CN=C=S,nt,nt,5%,nt,nt,nt
Cc1ccc(NS(=O)(=O)c2ccc(OCC(=O)N3CCN(C)CC3)cc2)cc1,1%,-1%,nt,0%,-3%,-7%
Nc1nc(SCc2ccc(Cl)cc2Cl)n[nH]1,?,21µM*,?,21%,20%,3%
CC(C)(O)C1O[C@H]2CC[C@@]3(C)[C@@](O)(CC[C@H]4Cc5c([nH]c6ccccc56)[C@@]43C)C2=CC1=O (some centres undefined),nt,nt,-1%,nt,nt,nt
Cc1ccc(C(=O)Nc2nc3ccccc3[nH]2)cc1,0.095µM*,?,nt,0.63µM*,0.56µM*,-8%
COc1ccc(C(=O)Nc2cc(Cl)ccc2C(=O)O)cc1,15µM*,6%,nt,16%,13%,2%
Cc1ccc(C(=O)COC(=O)Cc2ccccc2)cc1,0.95µM*,?,nt,0%,2%,?
O=C(O)[C@@H]1[C@H](C(=O)O)[C@]2(Cl)C(Cl)=C(Cl)[C@@]1(Cl)C2(Cl)Cl,nt,nt,-64%[9.22 µM],nt,nt,nt
Nc1c2c(nc3ccccc13)CCN(Cc1ccccc1)C2,24µM*,-4%,nt,-3%,12%,0%
c1ccc(NC2=Nc3ccccc3CC2)cc1,?,16µM*,11%,?,?,?
CCOc1ccc2nc(N3CCC(C(=O)N4CCC5(CC4)OCCO5)CC3)sc2c1,15µM*,1%,nt,?,?,?
COc1ccc(N2C(=O)CS(=O)C(c3ccccc3)C2=O)cc1 (centres undefined),24µM*,14%,4%,12%,12%,?
CN(C)c1ccc(/C=C2/C(=O)NC(=O)N(Cc3ccco3)C2=O)cc1,-17%,7%,-9%,0%,-6%,-11%
Cc1cccc(N=Cc2c(O)n(C)c(=O)n(C)c2=O)c1,-14%,-8%,nt,-3%,-4%,nt
CC12CC[C@H]3[C@@H](CCC4(O)C[C@H](O)CCC34/C=N/NC(=O)c3ccccc3F)C1(O)CCC2C1=CC(=O)OC1 (some centres undefined),-16%,-3%,nt,-3%,3%,2%
CSc1cccc(CNC(=O)C2CCC(=O)N(Cc3cccc(C(F)(F)F)c3)C2)c1 (centres undefined),17µM*,?,nt,?,?,11%
CC(C)c1ccc(N=Nc2c(O)[nH]c(=O)[nH]c2=O)cc1,2.4µM*,?,nt,?,?,8%

# High-throughput results (PubChem)
